PubChem BioAssay (NCATS)
Where “and” joins values, the source holds several entries; their conditions need not be identical. Equal entries are not always repeated. Results filed as inconclusive are left out. Values without a mark were called inactive. Calls of active or inactive are those of the source. Calls come from the whole dose curve; as a rule, active = well fitted cell-killing curve with a large enough effect; inconclusive = small, poorly fitted or top-dose-only effect; inactive = flat fitted curve, though single readings scatter.

Assay: Cell Viability - LYMP2-025 (AID 976);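 for activity change, negative = cytotoxicity: plate controls were DMSO only for no effect and tetraoctylammonium bromide control for full effect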
Conditions: LYMP2-025 lymphoblastoid cell viability; series mostly up to 92.2 µM; activity change, negative = cytotoxicity: at the top concentration
Source text: NIH Chemical Genomics Center [NCGC]
NIH Molecular Libraries Screening Centers Network [MLSCN]
National Institutes of Environmental Health Sciences [NIEHS]
National Toxicology Program [NTP]
We have developed a 1536-well cell-based assay for quantitative high throughput screening (qHTS) against a number of cell lines to determine in vitro cytotoxicity of small molecules. This particular assay uses a human lymphoblastoid cell line (LYMP2-025) purchased from Coriell Institute for Medical Research.
NCGC Assay Protocol Summary:
The CellTiter-Glo luminescent cell viability assay (Promega) is a homogeneous method to measure the number of viable cells in culture. The end point readout of this assay is based on quantitation of intracellular ATP, an indicator of metabolic activity, using the luciferase reaction. Luciferase catalyzes the oxidation of beetle Luciferin to oxyluciferin and light in the presence of ATP. The luminescent signal is proportional to amount of ATP present.
Using the CellTiter-Glo luminescent cell viability assay, the amount of cellular ATP was measured in the lymphoblastoid cell line with complete culture medium following compound treatment for 24 hours. The assay was performed in opaque white Kalypsys 1536-well plates. In the screen, tetraoctylammonium bromide was used as positive control. Library compounds were measured for their ability to cause acute toxicity in the cell line, as reflected by a decrease in intracellular ATP levels, in a concentration-dependent manner. […] AC50 values were determined from concentration-response data modeled with the standard Hill equation.
qHTS protocol for CellTiter Glo lymphoblastoid cellular assay
[Step] [Parameter] [Value] [Description]
1. Reagent; 5 uL; 2500 lymphoblastoid cells/well
2. Time; 5 hr; 37 C incubation
4. Controls; 23 nL; Tetraoctylammonium bromide 6.4pM to 92 uM
5. Time; 24 hr; 37 C incubation
6. Reagent; 5 uL; CellTiter Glo reagent
7. Time; 30 min; Room Temperature
8. Detection; Luminescence; Viewlux plate reader
Keywords: cell viability, cytotoxicity, lymphoblastoid cell line, luminescence, NTPHTS, NTPHTS_NCGC, NIEHS, DSSTox, MLSMR, MLSCN, NIH Roadmap, qHTS, NCGC
Potency is the fitted concentration of half-maximal effect.

SMILES | activity change, negative = cytotoxicity [%] | Potency
C[C@]12CCC(=O)C[C@@H]1CC[C@@H]1[C@@H]2CC[C@]2(C)[C@@H](O)CC[C@@H]12 | -18.1 | –
O=CC=O | -13.1 | –
O=C1CCO1 | -9.02 | –
O=C/C=C/c1ccccc1 | – | inactive
[O]=[Cd] | -17 | –
CC(C)Nc1ccc(Nc2ccccc2)cc1 | – | 50.1 µM (active)
O=C(O)C(Cl)(Cl)Cl | – | inactive
S=C=S | -5.18 | –
C=CCN=C=S | -12.2 | –
Clc1ccccc1Cl | -5.51 | –
CC(C)(C)c1cc(O)ccc1O | – | inactive
CC(C)CCON=O | -6.66 | –
ClC(Cl)(Cl)Cl | – | inactive
C[C@H]1CC[C@@H]2[C@@H](C)[C@H]3[C@H](C[C@H]4[C@@H]5CC=C6CC(O[C@@H]7O[C@H](CO)[C@H](O)[C@H](O[C@@H]8O[C@H](CO)[C@@H](O)[C@H](O)[C@H]8O)[C@H]7O[C@H]7O[C@@H](C)[C@H](O)[C@@H](O)[C@H]7O)CC[C@]6(C)[C@H]5CC[C@]34C)N2C1 (stereo not given in full) | – | 39.8 µM (active)
CCOC(=O)c1ccccc1C(=O)OCC | – | inactive
C[C@H]1CCC[C@H](O)CCCCCc2cc(O)cc(O)c2C(=O)O1 | -8.13 | –
[Cl-].[Cl-].[Hg+2] | – | 15.8 µM (active)
CCCCCCCCOC(=O)c1ccccc1C(=O)OCCCCCCCC | -1.73 | –
CCCCCl | -6.67 | –
NNC(N)=O | -6.33 | –
COc1ccc2c(c1OC)C(=O)OC2C1c2cc3c(cc2CCN1C)OCO3 (stereo not given) | -8.73 | –
O=C1C=CC(=O)C=C1 | -24.6 | –
ClC=C(Cl)Cl | -37.3 | –
O=[N+]([O-])c1ccccc1 | 1.32 | –
Oc1cc(Cl)c(Cl)cc1Cl | 1.8 | –
ClCC1CO1 (stereo not given) | 3.75 | –
[O]=[Cr](=[O])([OH])[O][Cr](=[O])(=[O])[OH] | – | 15.8 µM (active) and 12.6 µM (active)
COC1=CC(=O)O[C@@H](/C=C/c2ccccc2)C1 | -4.91 | –
O=[N+]([O-])c1ccc(F)c([N+](=O)[O-])c1 | -15.9 | –
O=Cc1ccco1 | -11.7 | –
